# HCMV inh – qHTS Assay for inhibitors of the human cytomegalovirus (HCMV) | AID 1259415, 2018 | activity change, negative = inhibition, % at 57.5 µM | HFF cells, HCMV-luciferase reporter, 72 h; stronger effect = lower value | actives 4.5% (n = 410,000); in the data active = activity change below about -60%; inconclusive = no clear call, values can overlap the other calls; inactive = above about -39%; note: % is set by controls: 0 for no effect and ±100 for the full control effect
#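 Human foreskin fibroblasts infected with luciferase-reporter HCMV at MOI 1 PFU/cell, compounds at two doses. Luciferase measured 72 h post infection; normalized to buffer-only basal and Salinomycin (10uM) controls.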
# Sm TGR block – qHTS Assay for the Inhibitors of Schistosoma Mansoni Peroxiredoxins; Schistosoma mansoni thioredoxin glutathione reductase (TGR), Q962Y6; purified TGR, DTNB reduction, TNB absorbance 405 nm; Potency, µM (titrated, usually from 114 µM), without a hit: at the top dose activity change, negative = inhibition, most hits filed as inhibitors; actives 3% (n = 360,000); note: potency is the fitted concentration of half-maximal effect; % is set by controls: 0 for no effect and ±100 for the full control effect; nearly all actives have a fitted effect of over 60% in size
#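 First, TGR (20 nM dispensed) and NADPH were mixed with compound. Second, a 15 min room-temperature incubation followed. Third, further NADPH and then DTNB were added to start the reaction. Finally, TNB absorbance was monitored kinetically.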
# Pf growth 48h – Primary qHTS for delayed death inhibitors of the malarial parasite plastid, 48 hour incubation; P. falciparum luciferase growth in erythrocytes, 48 h; Potency, µM (titrated, usually from 28.7 µM), for inactives: top-dose activity change, negative = inhibition, actives largely listed as inhibitors; actives 5.9% (n = 310,000); AID 504832, 2011; note: potency is the fitted concentration of half-maximal effect; % is set by controls: 0 for no effect and ±100 for the full control effect
#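 In quantitative HTS format, infected erythrocytes bearing luciferase-reporter parasites were treated for a single generation at 37 C. Luminescence after adding detection reagent served as the growth measure.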
# SARS PLP yeast – qHTS of Yeast-based Assay for SARS-CoV PLP; S. cerevisiae expressing SARS-CoV PLpro, growth rescue; Potency, µM (highest dose often 32.9 µM), for the others: at the highest dose activity, positive = growth rescue, actives largely listed as activators; actives 0.19% (n = 330,000); AID 485353, 2010; calls by dose curve; note: potency is the fitted concentration of half-maximal effect; 0% is about no effect; nearly all actives have a fitted effect of over 55% in size
# Pf growth 96h – Primary qHTS for delayed death inhibitors of the malarial parasite plastid, 96 hour incubation; Potency, µM (top dose mostly 28.7 µM), without a hit: at the top dose activity change, negative = inhibition, actives largely listed as inhibitors; P. falciparum luciferase reporter growth, 96 h; actives 6.9% (n = 320,000); note: potency is the fitted concentration of half-maximal effect; % is set by controls: 0 for no effect and ±100 for the full control effect
#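 96 h incubation, 37 C, 5% CO2, of luciferase-reporter P. falciparum-infected RBCs (2% hematocrit, 0.05% parasitemia final) with test compounds; endpoint luminescence.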
# HCV inh – qHTS Assay for Inhibitors of Hepatitis C Virus (HCV); Huh7.5.1 HCVcc-Cre infection, luciferase reporter, 44 h; Potency, µM (titrated, usually from 41.8 µM), for the others: at the highest dose activity change, negative = inhibition, usual class: inhibitors; actives 3.4% (n = 340,000); AID 651820, 2012; note: potency is the fitted concentration of half-maximal effect; % is set by controls: 0 for no effect and ±100 for the full control effect
#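 After 44 h co-culture of compound, cells and HCVcc-Cre (~0.5 moi), substrate is added for 15 min at room temperature and luciferase measured over 15 sec. Cells were seeded at 1,000/well and pre-cultured 4 h.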
# Active calls of the source: *; u = inconclusive; x = no result shown; + = active, no number; [ ] = remark or other dose. Sampled rows, rich in hits. Any-hit rate of the full collection: about 15%. Unless noted, calls come from the whole dose curve; as a rule, active = well fitted curve in the direction sought with a large enough effect; inconclusive = small, poorly fitted or top-dose-only effect, or another doubt; inactive = no such curve, though single readings can be large; an effect the other way counts as inactive or inconclusive.
SMILES,HCMV inh,Sm TGR block,Pf growth 48h,SARS PLP yeast,Pf growth 96h,HCV inh
O=C(CCS(=O)(=O)c1ccc(Cl)cc1)Nc1ccc(F)cc1,-35,15%,-3%,-2%,10µM*,14%
CC1CCC(NC(=O)CN(C)S(=O)(=O)c2ccc3c(c2)CCC(=O)N3)CC1 (stereo unspecified),-17,-9%,-15%,-3%,1.5µM*,-6%
Cc1oc(-c2ccccc2F)nc1CS(=O)(=O)CC(=O)NC1CCCC1,26,40µM*,3%,10%,6%,-25%
CCOC(=O)C(=C1Nc2ccccc2N1)n1c(-c2cccnc2)nc2ccccc21,144,x,x,x,x,x
Cc1ccc(NC(=O)c2ccc([N+](=O)[O-])s2)cc1S(=O)(=O)N1CCOCC1,-94*,x,x,2%,x,u
COc1ccc(C(=O)CSc2nnc3ccc(-c4ccccn4)nn23)cc1,18,9%,3%,2%,4%,12%
Cc1cc(Cl)c(C)c(S(=O)(=O)N2CCN(CC(=O)N3CCOCC3)CC2)c1Cl,+,-8%,-5%,3%,-27%,u
O=C(CN1C(=O)NC2(CCCC2)C1=O)Nc1ccccc1,-36,2%,29%,2%,37%,11%
C[C@H](CO)N1C[C@H](C)[C@@H](CN(C)S(=O)(=O)c2ccc(-n3cccn3)cc2)OCc2cn(nn2)CCCC1=O,-4,x,x,x,x,x
COc1ccc(OC)c(CNC(=O)c2cnc3c(C)cccn3c2=O)c1,5,14%,x,x,x,x
CSc1ccccc1-n1nnnc1SCC(=O)Nc1ccccc1C,-18,-2%,x,-6%,-22%,11µM*
Cc1ccc(C(C#N)c2ccc(C(=O)c3ccc(F)cc3)cc2)cc1 (stereo unspecified),-78*,3%,x,2%,-5%,u
O=C(NCc1cccnc1)C1Cc2c(-c3ccc(Cl)cc3)ccnc2O1 (stereo unspecified),-27,x,x,x,x,x
CN(Cc1ccc(C(C)(C)C)cc1)C(=O)C1CCN(C(=O)Nc2ccccc2)CC1,-22,0%,10µM*,1%,13µM*,u
C/C=C/c1ccc(Oc2nnnn2-c2ccc(C(=O)O)cc2)c(OC)c1,-1,35µM*,-14%,-2%,0%,8%
CC(=O)c1c(C)[nH]c(C(=O)NCCN2CCC(C)CC2)c1C,54,0%,-5%,7%,12µM*,-13%
Nc1ncnn1Cc1ccccc1,7,x,x,x,x,x
Cc1ccc(S(=O)(=O)N2CCOCC2)cc1C(=O)OC(C)C(=O)c1ccccc1 (stereo unspecified),-39,5%,u,-4%,0%,3.5µM*
O=C(O)CN1C(=O)/C(=C\c2cc(Br)ccc2OCc2ccc(F)cc2)SC1=S,32,-3%,20%,2%,-12%,12%
NC(=S)NNC(=O)COc1ccccc1O,-1,-3%,8%,0%,19%,-8%
CCN1C[C@@H]2[C@@H]3C(=O)N(Cc4ccccc4)C(=O)[C@@H]3[C@](Cc3ccccc3)(C1=O)N2C(=O)c1ccc(C)cc1,-10,x,x,x,x,14%
COc1cc(/C=N/n2c(-c3ccccc3)n[nH]c2=S)ccc1O,-12,4%,-8%,1%,u,-3%
Cc1cccc(-c2nc3ccc(C(=O)N4CCC5(CC4)OCCO5)cc3nc2-c2cccc(C)c2)c1,-17,-8%,10µM*,-3%,u,u
Cc1ccc(NC(=O)CSc2nc(-c3ccco3)nc3cc(=O)[nH]n23)cc1C,-8,22µM*,x,x,x,x
COc1ccc(CCN2C(=O)C(Oc3ccccc3C)C2c2ccc3c(c2)OCO3)cc1 (stereo unspecified),-32,-1%,u,-12%,0.93µM*,u
SMILES,HCMV inh,Sm TGR block,Pf growth 48h,SARS PLP yeast,Pf growth 96h,HCV inh
COc1ccc(C(=O)NC(=S)Nc2ccc(S(=O)(=O)Nc3cc(OC)ncn3)cc2)cc1,-17,20µM*,1%,-1%,0%,u
Cn1c(=O)c2c(nc(SCCN3CCOCC3)n2C)n(C)c1=O,27,4%,u,3%,3.7µM*,0%
CCN(C(=O)Cn1c(=O)oc2cc(S(=O)(=O)N3CCOCC3)ccc21)c1ccccc1,-34,4%,u,0%,4.1µM*,16%
Cc1cc(Nc2ccc([N+](=O)[O-])cc2)nc2ccccc12,u,x,u,-2%,26%,u
CCC(Sc1nc2n[nH]c(C)c2c(=N)n1-c1ccc(Br)cc1)C(=O)N(CC)CC (stereo unspecified),0,15%,x,x,x,x
O=C(N/N=C/c1ccc(N2CCCCC2)o1)C(O)(c1ccccc1)c1ccccc1,x,22µM*,13µM*,6%,u,7%
CCn1c(=O)c([N+](=O)[O-])c(N2CCSCC2)c2ccccc21,u,0%,-15%,0%,u,14µM*
C=CCN(C(=O)c1csnn1)C(C(=O)NCc1ccc(F)cc1)c1cccs1 (stereo unspecified),6,-14%,8%,1%,12%,0%
CNC(=O)c1nnsc1S(=O)(=O)c1ccc(Cl)cc1,-94*,0.28µM*,u,-26%,u,u
Nc1n[nH]c2c1C1(CCCCC1)Cc1ccccc1-2,8,0%,-22%,2%,u,-9%
O=C(Cn1cnc2nc3n(c2c1=O)CCC3)NCc1ccccc1,9,10%,4%,0%,u,8%
CCCNC(=O)N1CCN(c2nc(C(C)C)c3c(c2C#N)CC(C)(C)OC3)CC1,-66*,5%,x,3%,-3%,u
CCCCCN=C(N)N/N=C/c1c[nH]c2ccc(OC)cc12,-100*,x,3µM*,x,3µM*,u
CCN(CC)CC(O)COCCC12CC3CC(CC(C3)C1)C2 (stereo unspecified),u,0%,x,-9%,u,u
CCN(CC)CCN1C(=O)C(=O)/C(=C(/O)c2ccc(S(=O)(=O)N3CCOCC3)cc2)C1c1ccc(C)cc1 (stereo unspecified),u,-6%,-15%,x,-6%,1%
CCC(C(=O)C(C)C(O)C(C)CCc1ccc(C)c(O)c1C(=O)O)C1OC(CC)(C2CC[C@@](O)(CC)C(C)O2)CC1C (stereo partly specified),x,x,0.38µM*,x,0.38µM*,x
CCCN(C(=O)C(=O)Nc1ccc2nc3n(c(=O)c2c1)CCCCC3)c1ccc(OCC)cc1,-6,10%,0.12µM*,-2%,-9%,u
FC(F)(F)c1ccccc1Cc1c(-c2cccc(Cl)c2)nc2c3ccccc3ccn12,14,x,x,x,x,x
O=C(Nc1ccc(C(F)(F)F)cc1)C1CCCN1S(=O)(=O)c1cccc2cccnc12 (stereo unspecified),-75*,-28%,u,-4%,54%,u
